From PubChem BioAssay AID1159580 (chemical genetic matrix, 2015)
Among all 5,500 compounds or so, about 2,000 (36%) were called active. Another 18% or so got no clear call; they are omitted. Rule as the data show it: active = normalized growth mostly below about 0.91 (no sharp cut-off); inconclusive = no clear call, values can overlap the other calls; inactive = mostly above about 0.92. This is one part of the list.

Test: chemical genetic growth profiling, strain panel (AID 1159580);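 also: tested at 20 µM; growth read once vehicle control cultures reached saturation at 30 °C; 1 = growth at the plate median or of vehicle wells; lower values mean less growth of the strain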
Conditions: S. cerevisiae deletion strains, growth OD

Measured: normalized growth

CC1(C)CCC[C@@]2(C)C1[C@@H](O)C[C@]1(C)C2CC[C@@H]2[C@@]3(C)CC[C@H](C(C)(C)O)[C@@H]3CC[C@@]21C (some centres not stated)
inactive: locus YAL013W, strain DEP1, stronger effect = lower value 0.998 | locus YBR021W, strain FUR4, stronger effect = lower value 1.07 | locus YBR229C, strain ROT2, stronger effect = lower value 1 | locus YCL029C, strain bik1, stronger effect = lower value 0.971 | locus YDL035C, strain GPR1, stronger effect = lower value 1.01 | locus YDL074C, strain BRE1, stronger effect = lower value 1.02 | locus YDL101C, strain DUN1, stronger effect = lower value 1 | locus YDL185W, strain tfp1, stronger effect = lower value 0.943 | locus YDL192W, strain arf1, stronger effect = lower value 0.993 | locus YDR101C, strain arx1, stronger effect = lower value 1.01 | locus YDR150W, strain NUM1, stronger effect = lower value 0.992 | locus YDR162C, strain NBP2, stronger effect = lower value 1.04 | locus YDR318W, strain mcm21, stronger effect = lower value 1 | locus YDR388W, stronger effect = lower value 0.986 | locus YDR502C, strain sam2, stronger effect = lower value 0.989 | locus YEL061C, strain CIN8, stronger effect = lower value 1 | locus YER110C, stronger effect = lower value 0.977 | locus YER155C, strain BEM2, stronger effect = lower value 1.01 | locus YER167W, strain BCK2, stronger effect = lower value 0.997 | locus YGL078C, strain dbp3, stronger effect = lower value 1 | locus YGL086W, strain mad1, stronger effect = lower value 1.05 | locus YGL248W, strain PDE1, stronger effect = lower value 1 | locus YGR135W, strain pre9, stronger effect = lower value 0.993 | locus YGR252W, strain gcn5, stronger effect = lower value 1.06 | locus YHR030C, strain SLT2, stronger effect = lower value 0.992 | locus YHR079C, strain IRE1 (second series), stronger effect = lower value 1.01 | locus YHR094C, strain hxt1, stronger effect = lower value 0.981 | locus YHR129C, strain ARP1, stronger effect = lower value 0.997 | locus YHR200W, strain rpn10, stronger effect = lower value 0.984 | locus YIL066C, strain RNR3, stronger effect = lower value 1.03 | locus YIL073C, strain SPO22, stronger effect = lower value 0.941 | locus YIL125W, strain kgd1, stronger effect = lower value 0.972 | locus YIR030C, strain dcg1, stronger effect = lower value 0.996 | locus YJL095W, strain BCK1, stronger effect = lower value 1.02 | locus YJL134W, strain LCB3, stronger effect = lower value 0.991 | locus YJL168C, strain set2, stronger effect = lower value 1.01 | locus YJL187C, strain SWE1 (second series), stronger effect = lower value 1 | locus YJR043C, strain POL32, stronger effect = lower value 1.03 | locus YKL009W, strain mrt4, stronger effect = lower value 1.05 | locus YKL068W, stronger effect = lower value 0.98 | locus YKL085W, strain MDH1 (second series), stronger effect = lower value 1.04 | locus YKL085W, strain MDH1, stronger effect = lower value 1.04 | locus YKL190W, strain CNB1, stronger effect = lower value 0.997 | locus YKR001C, strain vps1, stronger effect = lower value 1.03 | locus YLR039C, strain RIC1, stronger effect = lower value 1.05 | locus YLR058C, strain SHM2, stronger effect = lower value 0.996 | locus YLR102C, strain apc9, stronger effect = lower value 0.995 | locus YLR262C, strain YPT6, stronger effect = lower value 1.04 | locus YLR268W, strain sec22, stronger effect = lower value 0.986 | locus YLR330W, strain CHS5, stronger effect = lower value 0.983 | locus YLR342W, strain FKS1 (second series), stronger effect = lower value 1.01 | locus YLR371W, strain rom2, stronger effect = lower value 0.984 | locus YLR418C, strain cdc73, stronger effect = lower value 1.06 | locus YML016C, strain PPZ1, stronger effect = lower value 0.995 | locus YML032C, strain rad52, stronger effect = lower value 0.983 | locus YML124C, strain tub3, stronger effect = lower value 1.01 | locus YMR078C, strain ctf18, stronger effect = lower value 1.01 | locus YMR223W, strain ubp8, stronger effect = lower value 0.998 | locus YMR263W, strain SAP30, stronger effect = lower value 1 | locus YMR307W, strain GAS1, stronger effect = lower value 1.12 | locus YNL067W, strain RPL9B, stronger effect = lower value 1.02 | locus YNL153C, strain GIM3, stronger effect = lower value 1.02 | locus YNL233W, strain BNI4, stronger effect = lower value 1.03 | locus YNL250W, strain rad50, stronger effect = lower value 0.982 | locus YNL271C, strain bni1, stronger effect = lower value 0.997 | locus YNL298W, strain CLA4, stronger effect = lower value 0.975 | locus YNL307C, strain MCK1, stronger effect = lower value 0.996 | locus YNL322C, strain KRE1, stronger effect = lower value 1 | locus YNR052C, strain pop2, stronger effect = lower value 0.994 | locus YOL012C, strain htz1 1.13 | locus YOL147C, strain pex11, stronger effect = lower value 0.993 | locus YOR061W, strain CKA2, stronger effect = lower value 0.999 | locus YOR069W, strain VPS5, stronger effect = lower value 0.993 | locus YOR136W, strain idh2, stronger effect = lower value 0.988 | locus YOR144C, strain elg1, stronger effect = lower value 0.997 | locus YOR184W, strain ser1, stronger effect = lower value 1.01 | locus YOR316C, strain cot1, stronger effect = lower value 0.985 | locus YPR119W, strain clb2, stronger effect = lower value 1 | locus YPR141C, strain kar3, stronger effect = lower value 0.982 | locus YPR163C, strain tif3, stronger effect = lower value 0.99 | locus YPR167C, strain met16, stronger effect = lower value 0.989 | strain wtn01, stronger effect = lower value 0.986
